Rows were chosen to be rich in hits. Some 2.8% of all compounds tested hit in one or more screens of this group.
D3 antag – antagonists of human D3 dopamine receptor; max response, negative = inhibition, %; P35462; D3R cells, DiscoveRx beta-arrestin luminescence, antagonist mode; hits give low values; AID 652054; 360,000 tested, 2.5% active; in the data active = max response below about -50%; inconclusive = no clear call, values can overlap the other calls; also: % is scaled to controls: 0 for no effect and ±100 for the full control effect
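Cells plated overnight at 1500 cells/well, then exposed to library compounds with dopamine controls for 90 minutes at 37 degrees C. DiscoveRx reagent added for 30–60 minutes at room temperature; luminescence read, quantitative HTS format.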
B2AR arrestin – agonists driving beta-arrestin recruitment to human beta2-adrenergic receptor; beta-arrestin recruitment to beta2AR, cell-based reporter; AID 492947; Potency, µM (series often up to 46.1 µM), without a hit: at the highest dose activation, actives largely listed as activators; P07550; 330,000 tested, 0.02% active; active = well fitted activation curve with a large enough effect; inconclusive = small, poorly fitted or top-dose-only effect;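 also: potency is read from the fitted curve at half-maximal effect; 0% = DMSO controls and full agonism = EC100 isoproterenol or metaproterenol; nearly all actives have a fitted effect of over 65% in size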
Target sequence (P07550 whole entry, looked up): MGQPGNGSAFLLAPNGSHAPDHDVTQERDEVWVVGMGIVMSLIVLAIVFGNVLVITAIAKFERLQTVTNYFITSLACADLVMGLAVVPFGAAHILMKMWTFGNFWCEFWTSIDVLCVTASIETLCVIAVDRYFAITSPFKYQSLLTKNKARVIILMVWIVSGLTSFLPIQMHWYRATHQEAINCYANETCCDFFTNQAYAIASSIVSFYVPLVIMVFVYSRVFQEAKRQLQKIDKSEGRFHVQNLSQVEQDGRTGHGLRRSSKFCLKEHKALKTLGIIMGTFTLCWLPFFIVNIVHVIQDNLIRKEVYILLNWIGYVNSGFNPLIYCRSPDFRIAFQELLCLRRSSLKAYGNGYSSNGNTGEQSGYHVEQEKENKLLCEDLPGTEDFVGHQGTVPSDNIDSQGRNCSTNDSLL
DRD3 agonist – agonists of human D3 dopamine receptor | P35462 | D3R DiscoveRx beta-arrestin cells, luminescence, 90 min | max activation, % | 410,000 tested, 0.58% active | AID 652048; in the data active = max activation above about 30%; also: 0% is about no effect
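Agonist mode: compounds and dopamine controls were applied to plated cells for 90 min at 37 degrees C after an overnight attachment at 1500 cells/well. Luminescent read-out followed 30 - 60 minutes at room temperature with DiscoveRx detection reagent.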
Giardia kill – kills Giardia lamblia | activity change, % at 7.66 µM, hits read low | Giardia lamblia trophozoite viability | 340,000 tested, 0.15% active | AID 540267; in the data active = activity change below about -80%; inconclusive = between about -30% and that limit;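 also: parasites exposed to compound for two days anaerobically before the ATP read; % is scaled to controls: 0 for no effect and ±100 for the full control effect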
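Media and compound were dispensed first, then trophozoites at 100 cells/well; plates sat 48 hrs at 37 deg C without oxygen before ATP luminescence reagent was added and read after 15-30 min at room temperature.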
Starred values were filed as active, the others as inactive; ? = inconclusive; . = not tested or not shown.

SMILES | D3 antag | B2AR arrestin | DRD3 agonist | Giardia kill
CCCCNC(=S)NCCN1CCCCC1 | -72.1* | -0.4% | -3.3 | -18.3
O=C1OCCC1Sc1nnc2c(n1)[nH]c1ccccc12 (stereo unspecified) | . | . | . | 8.9
CCn1c(O)c(N=NC2=NC(=O)CS2)c2ccccc21 | -79.5* | -4.0% | -16.0 | -29.4
CCC(C(=O)OCc1cc(=O)n2nc(CCOC)sc2n1)c1ccccc1 (stereo unspecified) | . | . | -16.8 | .
Cn1c(N=Nc2ccccc2)nc2ccccc21 | -7.0 | -1.7% | -5.2 | ?
O=C(CCS(=O)(=O)c1ccc(Br)s1)Nc1cc(C(F)(F)F)cc(C(F)(F)F)c1 | . | . | 2.0 | .
COc1ccccc1C(=O)N1CCC(C(=O)c2ccc(F)cc2)CC1 | -70.2* | -0.2% | -32.9 | 12.1
OC(COC1CCCCC1)CN1CCN(c2ccccc2)CC1 (stereo unspecified) | -60.7* | -0.1% | 4.3 | -18.0
Cc1cccn2c(=O)nc(SCC(=O)N3CCC(Cc4ccccc4)CC3)nc12 | -58.5* | 0.3% | -34.8 | -3.5
COCC(=O)Nc1cc(Cl)ccc1C | 8.6 | -0.1% | -1.6 | -15.1
CCc1ccc(NC(=O)CSc2nc(=O)n(Cc3cccnc3)c3c2CCC3)cc1 | . | . | 1.2 | .
O=C(C=C(O)c1ccc(Cl)cc1)C(=O)NNC(=O)C(O)(c1ccccc1)c1ccccc1 | -7.9 | . | -0.3 | -29.3
Cc1cc(C)n(-c2nc3ccccc3nc2Nc2ccc(Cl)c(Cl)c2)n1 | . | . | -8.3 | .
O=C(NC1CC1)C1=C[C@H](c2csc3ccccc23)C[C@H](OCc2ccc(CO)cc2)O1 | -26.3 | -0.3% | 3.7 | -1.0
CNC(=O)CN(CCN(CCN(CC(=O)[O-])CC(=O)NC)CC(=O)[O-])CC(=O)[O-].O.[Gd+3] | . | . | -10.0 | .
CCNC(=O)C1(C)CCN1CCC(=O)c1ccc(Br)cc1 (stereo unspecified) | 0.0 | . | 73.0* | .
CC(=O)Nc1ccc(NC(=O)c2cc([N+](=O)[O-])cc([N+](=O)[O-])c2)cc1 | 8.6 | -0.2% | 0.1 | 2.1
O=C(CCN1CCN(c2ccccc2)CC1)c1ccc(Br)cc1 | -59.6* | 0.1% | -2.6 | -6.3
CCN1CCN(C(=O)Cn2ncc3c4ccccc4n(Cc4c(C)cc(C)cc4C)c3c2=O)CC1 | . | . | -19.7 | .
CC(=O)c1cc(C)ccc1OC(=O)CCN1C(=O)C2C3c4ccccc4C(c4ccccc43)C2C1=O (stereo unspecified) | 8.4 | 0.3% | 37.8* | -14.7
CC(C)OCCCN(C)C1CCN(S(=O)(=O)c2ccc(-c3cc(C(F)(F)F)no3)s2)CC1 | -84.2* | -0.4% | -7.9 | ?
Cc1ccc(CN(C(=O)COc2cccc(Cl)c2)c2ccccn2)o1 | . | . | 2.2 | .
CCN(CC)CCNC(=O)c1ccc2c(=O)n3nc(Nc4ccccc4)sc3nc2c1 | . | . | -17.3 | .
CC(C)(C)OC(=O)N1CCCC1C(=O)NC1COC2CC(n3ccc(=O)[nH]c3=O)OC12 (stereo unspecified) | . | . | . | 22.0
CCOc1cccc(/C(O)=C2/C(=O)C(=O)N(Cc3cccnc3)C2c2ccco2)c1 (stereo unspecified) | -5.3 | -1.2% | -1.3 | 6.9
SMILES | D3 antag | B2AR arrestin | DRD3 agonist | Giardia kill
CCOc1ccccc1CNC(=O)CN1C(=O)CCn2nc(-c3cn(C)c4ccccc34)cc21 | . | . | -9.8 | .
CCCc1[nH]nc2c1C(c1ccc(OCCN3CCOCC3)c(OC)c1)C(C#N)=C(N)O2 (stereo unspecified) | -64.3* | 0.1% | 3.1 | -5.8
c1ccc(-c2ccccc2OCCOCCN2CCc3ccccc3C2)cc1 | -92.7* | 0.0% | -24.8 | 4.1
CN(C)c1ccc(NC2=C(Cl)C(=O)c3ccccc3C2=O)cc1 | -93.2* | -1.8% | -21.3 | -2.2
O=C(NCCC(=O)N1CCN(Cc2c(F)cccc2Cl)CC1)c1ccc(Cl)cc1 | -4.1 | 5.5% | 64.6* | 16.1
O=C(NCCC1=CCCCC1)C(=O)NCC(c1ccco1)N1CCN(c2ccc(F)cc2)CC1 (stereo unspecified) | -66.5* | -1.4% | -5.6 | 7.6
CC(C)CC(CSc1ccc(Br)cc1)N1CCN(CC(C)C)CCC1=O (stereo unspecified) | . | . | . | -8.1
Cc1nc2c(c(SCC(=O)Nc3ccccc3C(F)(F)F)n1)CCC2 | . | . | 17.8 | .
COc1ccc(-c2ccc(OC)c(C3C4C=CCC(C)C4C(=O)N3Cc3ccccc3)c2)cc1 (stereo unspecified) | . | . | . | 7.4
